This note sets out measurements from PubChem BioAssay AID2284323 (EPA ToxCast).

Usually AC50 stands for the midpoint of the concentration-response curve, whichever way the signal moves.

Each structure is given as a SMILES string. “And” between values parts separate entries of the source, which are not always exact repeats. Equal values may be shown once. The source made the active and inactive calls. How the source made its calls: active means hit-call score of the fitted dose curve at least 0.9, where 1 is the maximum; inactive means score below 0.9.

This experiment has as its system NCBI gene 447152. Description: CCTE_GLTED_xIYD: CCTE's Xenopus Iodotyrosine Deiodinase (xIYD) Inhibition Assay, Great Lakes Toxicology and Ecology Division (GLTED) Lab. On the procedure:
CCTE_GLTED_xIYD is a cell-free, single-readout assay that uses Xenopus (frog) iodotyrosine deiodinase (xIYD) enzyme from liver microsomes. Assay is based on iodide release measured by the Sandell-Kolthoff method and is run in 96-well plate format with assay plates run in triplicate (n=3) with measurements taken at 3 hours after chemical dosing. Platewise-normalization was used based on positive control (3-Nitro-L-tyrosine, MNT) and negative/solvent controls (DMSO, NaOH).CCTE_GLTED_xIYD is the assay component measured from the CCTE_GLTED_xIYD assay. It measures substrate involved in regulation of catalytic activity using spectrophotometry. The assay measures the deiodination activity of Xenopus (frog) IYD on the substrate monoiodotyrosine (MIT). After 3h incubation of substrate, enzyme, and test chemical, the components are applied to a 96-well Dowex column. Free iodide is not retained by the column and is separated from interfering assay components. The free iodide is measured by the Sandell-Kolthoff reaction in which the rate of reduction of cerium (Ce+4 to Ce+3) by arsenic (As+3 to As+5) is increased by the presence of iodide. This is observed as the loss of yellow color in the reaction and the quantified by the change in absorbance at 420 nm. The change in reaction rate is proportional to the amount of iodide present.Data from the assay component CCTE_GLTED_xIYD was analyzed at the assay endpoint CCTE_GLTED_xIYD in the positive analysis fitting direction relative to DMSO as the negative control and baseline of activity. Using a type of enzyme reporter, loss-of-signal activity can be used to understand iodotyrosine deiodinase activity. To generalize the intended target to other relatable targets, this assay endpoint is annotated to the 'dehalogenase' intended target family, where the subfamily is 'iodotyrosine deiodinase'.
Human transthyretin (TTR) assay, developed at Great Lakes Toxicology and Ecology Division (GLTED) within the EPA's Center for Computational Toxicology and Exposure (CCTE), is designed to test the chemicals' ability to displace T4 from the TTR protein. TTR (0.125uM) is incubated in presence of test chemical for 2 hours during which disrupting chemicals displace ANSA from the TTR protein. Results read fluorescence at 380 excitation and 475 emission.
In the case of `NS(=O)(=O)C(F)(F)C(F)(F)C(F)(F)C(F)(F)C(F)(F)C(F)(F)C(F)(F)C(F)(F)F`, the AC50 is 61.2 µM (active). In the case of `O=C(O)C(F)(F)C(F)(F)C(F)(F)C(F)(F)C(F)(F)C(F)(F)C(F)(F)C(F)(F)C(F)(F)F` it was 73.7 µM (active); in that of `O=S(=O)(O)C(F)(F)C(F)(F)C(F)(F)C(F)(F)C(F)(F)C(F)(F)C(F)(F)C(F)(F)F`, 36.4 µM (active) and 27.5 µM (active); in that of `O=C(O)C(F)(F)C(F)(F)C(F)(F)C(F)(F)C(F)(F)C(F)(F)C(F)(F)C(F)(F)F`, 39.2 µM (active). The result for `O=C(O)C(F)(F)C(F)(F)C(F)(F)C(F)(F)C(F)(F)C(F)(F)C(F)(F)C(F)(F)C(F)(F)C(F)(F)F` reads 35.9 µM (active).
